# Measurements reported in ChEMBL document CHEMBL1961873, “Compounds: GSK PKIS; Assays: Nanosyn kinase panel” (2012).
# Key:
# [1] = target: Sphingosine kinase 1 (Homo sapiens) (UniProt Q9NYA1); settings: at 1 µM;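 further: mean SPHK1 inhibition value reported from the GSK PKIS kinase panel screen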
# [2] = target: T1, Sphingosine kinase 2 (Homo sapiens) (UniProt Q9NRA0); settings: at 0.1 µM
# T1 sequence (whole entry): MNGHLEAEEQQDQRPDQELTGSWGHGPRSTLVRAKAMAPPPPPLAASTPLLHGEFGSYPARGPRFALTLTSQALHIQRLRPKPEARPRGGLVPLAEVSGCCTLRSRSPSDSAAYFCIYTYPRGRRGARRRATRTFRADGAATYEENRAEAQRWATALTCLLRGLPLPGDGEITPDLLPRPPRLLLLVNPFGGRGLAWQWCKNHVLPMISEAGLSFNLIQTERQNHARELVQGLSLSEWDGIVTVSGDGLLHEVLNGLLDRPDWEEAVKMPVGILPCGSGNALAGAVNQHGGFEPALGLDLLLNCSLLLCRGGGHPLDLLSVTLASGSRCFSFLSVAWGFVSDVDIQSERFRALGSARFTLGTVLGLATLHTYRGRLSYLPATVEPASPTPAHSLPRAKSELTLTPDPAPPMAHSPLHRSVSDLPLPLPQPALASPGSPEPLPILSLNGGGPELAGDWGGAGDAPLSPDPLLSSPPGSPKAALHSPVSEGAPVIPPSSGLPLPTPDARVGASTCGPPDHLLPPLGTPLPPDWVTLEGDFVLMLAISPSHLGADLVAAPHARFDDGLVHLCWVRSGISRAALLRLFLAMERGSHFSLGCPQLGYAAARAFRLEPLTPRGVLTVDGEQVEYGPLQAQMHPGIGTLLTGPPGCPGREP
# [3] = target: T1, Sphingosine kinase 2 (Homo sapiens); settings: at 1 µM
# [4] = target: Casein kinase II subunit alpha (Homo sapiens) (UniProt P68400); settings: at 0.1 µM
# [5] = target: Casein kinase II subunit alpha (Homo sapiens) (UniProt P68400); settings: at 1 µM
# [6] = target: T2, Inhibitor of nuclear factor kappa-B kinase subunit alpha (Homo sapiens) (UniProt O15111); settings: at 0.1 µM
# T2 sequence (whole entry): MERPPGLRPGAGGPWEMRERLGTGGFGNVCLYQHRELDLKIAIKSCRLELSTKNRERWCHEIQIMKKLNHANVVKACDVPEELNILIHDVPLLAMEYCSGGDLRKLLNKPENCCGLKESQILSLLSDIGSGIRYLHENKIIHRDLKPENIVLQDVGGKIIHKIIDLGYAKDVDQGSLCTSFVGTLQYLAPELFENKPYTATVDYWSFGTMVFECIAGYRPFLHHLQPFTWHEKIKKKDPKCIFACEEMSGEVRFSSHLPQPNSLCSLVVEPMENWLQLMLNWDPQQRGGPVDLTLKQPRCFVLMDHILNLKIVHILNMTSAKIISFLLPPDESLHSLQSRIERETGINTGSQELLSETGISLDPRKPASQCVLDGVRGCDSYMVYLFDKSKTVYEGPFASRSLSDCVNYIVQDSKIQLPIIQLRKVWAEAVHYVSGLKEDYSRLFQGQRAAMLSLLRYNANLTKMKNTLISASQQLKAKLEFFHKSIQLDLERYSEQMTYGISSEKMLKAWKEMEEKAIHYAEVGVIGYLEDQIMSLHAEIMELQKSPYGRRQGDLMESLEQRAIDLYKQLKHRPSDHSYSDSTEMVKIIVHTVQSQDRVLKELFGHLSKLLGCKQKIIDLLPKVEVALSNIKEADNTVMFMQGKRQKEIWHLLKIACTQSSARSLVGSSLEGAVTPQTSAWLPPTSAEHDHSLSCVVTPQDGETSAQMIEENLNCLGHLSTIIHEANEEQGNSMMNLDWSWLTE
# [7] = target: T2, Inhibitor of nuclear factor kappa-B kinase subunit alpha (Homo sapiens); settings: at 1 µM
# [8] = target: T3, Inhibitor of nuclear factor kappa-B kinase subunit beta (Homo sapiens) (UniProt O14920); settings: at 0.1 µM
# T3 sequence (whole entry): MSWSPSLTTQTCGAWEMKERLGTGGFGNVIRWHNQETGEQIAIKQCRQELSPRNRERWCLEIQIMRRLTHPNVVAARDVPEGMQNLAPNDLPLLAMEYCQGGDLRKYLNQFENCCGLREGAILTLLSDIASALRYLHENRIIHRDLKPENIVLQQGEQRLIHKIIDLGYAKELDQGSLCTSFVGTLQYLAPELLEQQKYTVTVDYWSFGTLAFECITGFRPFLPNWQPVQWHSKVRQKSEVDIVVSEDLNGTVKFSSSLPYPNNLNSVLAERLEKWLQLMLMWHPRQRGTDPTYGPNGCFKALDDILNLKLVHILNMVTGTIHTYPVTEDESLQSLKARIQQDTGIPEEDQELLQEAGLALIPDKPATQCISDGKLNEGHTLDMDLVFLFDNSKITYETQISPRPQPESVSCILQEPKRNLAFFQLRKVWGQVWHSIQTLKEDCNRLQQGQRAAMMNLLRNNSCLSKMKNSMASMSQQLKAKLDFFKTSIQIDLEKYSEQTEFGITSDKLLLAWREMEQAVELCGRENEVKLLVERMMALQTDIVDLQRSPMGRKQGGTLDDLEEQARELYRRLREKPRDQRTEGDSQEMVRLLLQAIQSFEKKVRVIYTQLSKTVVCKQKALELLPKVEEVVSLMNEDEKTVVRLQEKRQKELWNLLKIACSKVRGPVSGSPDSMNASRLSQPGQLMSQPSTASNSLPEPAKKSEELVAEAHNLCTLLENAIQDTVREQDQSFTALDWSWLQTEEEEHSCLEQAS
# [9] = target: T3, Inhibitor of nuclear factor kappa-B kinase subunit beta (Homo sapiens); settings: at 1 µM
# [10] = target: T4, Inhibitor of nuclear factor kappa-B kinase subunit epsilon (Homo sapiens) (UniProt Q14164); settings: at 0.1 µM
# T4 sequence (whole entry): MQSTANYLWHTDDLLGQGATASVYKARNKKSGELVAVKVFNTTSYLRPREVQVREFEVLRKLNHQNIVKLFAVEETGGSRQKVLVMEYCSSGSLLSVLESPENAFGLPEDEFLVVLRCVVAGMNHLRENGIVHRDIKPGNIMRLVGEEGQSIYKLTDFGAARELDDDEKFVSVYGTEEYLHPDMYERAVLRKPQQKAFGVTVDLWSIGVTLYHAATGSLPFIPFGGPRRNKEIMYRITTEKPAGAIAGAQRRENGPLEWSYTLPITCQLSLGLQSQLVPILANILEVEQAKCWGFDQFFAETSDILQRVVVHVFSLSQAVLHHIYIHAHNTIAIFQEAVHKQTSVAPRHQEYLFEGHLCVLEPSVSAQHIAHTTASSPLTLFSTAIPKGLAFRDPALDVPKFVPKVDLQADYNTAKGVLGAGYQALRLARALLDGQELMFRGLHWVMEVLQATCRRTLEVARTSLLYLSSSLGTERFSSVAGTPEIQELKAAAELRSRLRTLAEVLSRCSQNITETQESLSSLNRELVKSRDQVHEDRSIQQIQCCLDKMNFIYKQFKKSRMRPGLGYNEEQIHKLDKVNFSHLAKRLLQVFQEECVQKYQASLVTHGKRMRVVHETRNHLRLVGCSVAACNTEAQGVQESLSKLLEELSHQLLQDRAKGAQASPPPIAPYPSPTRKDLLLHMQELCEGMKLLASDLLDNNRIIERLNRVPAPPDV
# [11] = target: T4, Inhibitor of nuclear factor kappa-B kinase subunit epsilon (Homo sapiens); settings: at 1 µM
# [12] = target: T5, Serine/threonine-protein kinase Nek1 (Homo sapiens) (UniProt Q96PY6); settings: at 0.1 µM
# T5 sequence (whole entry): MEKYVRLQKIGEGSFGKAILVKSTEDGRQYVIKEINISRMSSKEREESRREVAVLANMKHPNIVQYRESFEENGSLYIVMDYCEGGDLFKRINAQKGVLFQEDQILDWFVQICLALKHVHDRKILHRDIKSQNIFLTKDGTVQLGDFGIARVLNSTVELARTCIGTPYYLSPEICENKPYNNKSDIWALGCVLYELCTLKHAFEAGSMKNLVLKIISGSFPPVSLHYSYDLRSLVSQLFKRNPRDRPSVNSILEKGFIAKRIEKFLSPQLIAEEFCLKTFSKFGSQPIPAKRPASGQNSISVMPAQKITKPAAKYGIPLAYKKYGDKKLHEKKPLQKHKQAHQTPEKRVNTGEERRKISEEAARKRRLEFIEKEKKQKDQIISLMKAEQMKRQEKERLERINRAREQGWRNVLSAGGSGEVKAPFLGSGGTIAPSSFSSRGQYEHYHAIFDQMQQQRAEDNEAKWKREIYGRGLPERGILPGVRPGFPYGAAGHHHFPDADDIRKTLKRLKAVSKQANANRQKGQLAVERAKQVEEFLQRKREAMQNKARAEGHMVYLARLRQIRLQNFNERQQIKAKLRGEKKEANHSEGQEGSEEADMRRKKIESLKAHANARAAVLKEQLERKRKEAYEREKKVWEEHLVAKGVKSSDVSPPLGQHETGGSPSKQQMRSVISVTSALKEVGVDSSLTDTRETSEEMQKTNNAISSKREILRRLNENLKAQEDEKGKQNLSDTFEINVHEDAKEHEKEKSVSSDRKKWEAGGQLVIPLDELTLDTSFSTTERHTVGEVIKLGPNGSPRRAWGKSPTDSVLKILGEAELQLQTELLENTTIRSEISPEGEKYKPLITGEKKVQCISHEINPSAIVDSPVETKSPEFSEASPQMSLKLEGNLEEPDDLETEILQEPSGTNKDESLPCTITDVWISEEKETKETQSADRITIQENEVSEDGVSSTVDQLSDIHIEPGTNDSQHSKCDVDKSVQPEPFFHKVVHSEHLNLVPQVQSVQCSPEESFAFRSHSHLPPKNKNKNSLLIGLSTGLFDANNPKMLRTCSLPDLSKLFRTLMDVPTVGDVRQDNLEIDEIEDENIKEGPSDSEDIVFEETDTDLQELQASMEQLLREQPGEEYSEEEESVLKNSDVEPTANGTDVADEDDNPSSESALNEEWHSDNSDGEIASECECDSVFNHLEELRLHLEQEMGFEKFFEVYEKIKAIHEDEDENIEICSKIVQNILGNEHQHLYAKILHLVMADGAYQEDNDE
# [13] = target: T5, Serine/threonine-protein kinase Nek1 (Homo sapiens); settings: at 1 µM
# [14] = target: T6, Serine/threonine-protein kinase Nek2 (Homo sapiens) (UniProt P51955); settings: at 0.1 µM
# T6 sequence (whole entry): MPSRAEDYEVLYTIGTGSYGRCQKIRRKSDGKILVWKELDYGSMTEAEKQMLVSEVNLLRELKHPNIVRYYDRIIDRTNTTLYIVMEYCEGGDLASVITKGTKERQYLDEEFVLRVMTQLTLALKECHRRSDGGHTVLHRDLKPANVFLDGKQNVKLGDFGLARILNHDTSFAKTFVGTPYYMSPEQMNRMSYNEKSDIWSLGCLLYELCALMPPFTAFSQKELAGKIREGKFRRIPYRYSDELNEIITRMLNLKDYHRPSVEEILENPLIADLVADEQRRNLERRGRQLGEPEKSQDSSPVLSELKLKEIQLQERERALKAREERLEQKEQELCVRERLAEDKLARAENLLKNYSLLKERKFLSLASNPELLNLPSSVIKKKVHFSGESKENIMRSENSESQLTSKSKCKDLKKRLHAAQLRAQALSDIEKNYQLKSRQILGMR
# [15] = target: T6, Serine/threonine-protein kinase Nek2 (Homo sapiens); settings: at 1 µM
# [16] = target: Serine/threonine-protein kinase Nek6 (Homo sapiens) (UniProt Q9HC98); settings: at 0.1 µM
# [17] = target: Serine/threonine-protein kinase Nek6 (Homo sapiens) (UniProt Q9HC98); settings: at 1 µM
# [18] = target: Serine/threonine-protein kinase Nek7 (Homo sapiens) (UniProt Q8TDX7); settings: at 0.1 µM
# [19] = target: Serine/threonine-protein kinase Nek7 (Homo sapiens) (UniProt Q8TDX7); settings: at 1 µM
# [20] = target: T7, Serine/threonine-protein kinase Nek9 (Homo sapiens) (UniProt Q8TD19); settings: at 0.1 µM;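 further: reported value is the mean percent inhibition of NEK9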
# T7 sequence (whole entry): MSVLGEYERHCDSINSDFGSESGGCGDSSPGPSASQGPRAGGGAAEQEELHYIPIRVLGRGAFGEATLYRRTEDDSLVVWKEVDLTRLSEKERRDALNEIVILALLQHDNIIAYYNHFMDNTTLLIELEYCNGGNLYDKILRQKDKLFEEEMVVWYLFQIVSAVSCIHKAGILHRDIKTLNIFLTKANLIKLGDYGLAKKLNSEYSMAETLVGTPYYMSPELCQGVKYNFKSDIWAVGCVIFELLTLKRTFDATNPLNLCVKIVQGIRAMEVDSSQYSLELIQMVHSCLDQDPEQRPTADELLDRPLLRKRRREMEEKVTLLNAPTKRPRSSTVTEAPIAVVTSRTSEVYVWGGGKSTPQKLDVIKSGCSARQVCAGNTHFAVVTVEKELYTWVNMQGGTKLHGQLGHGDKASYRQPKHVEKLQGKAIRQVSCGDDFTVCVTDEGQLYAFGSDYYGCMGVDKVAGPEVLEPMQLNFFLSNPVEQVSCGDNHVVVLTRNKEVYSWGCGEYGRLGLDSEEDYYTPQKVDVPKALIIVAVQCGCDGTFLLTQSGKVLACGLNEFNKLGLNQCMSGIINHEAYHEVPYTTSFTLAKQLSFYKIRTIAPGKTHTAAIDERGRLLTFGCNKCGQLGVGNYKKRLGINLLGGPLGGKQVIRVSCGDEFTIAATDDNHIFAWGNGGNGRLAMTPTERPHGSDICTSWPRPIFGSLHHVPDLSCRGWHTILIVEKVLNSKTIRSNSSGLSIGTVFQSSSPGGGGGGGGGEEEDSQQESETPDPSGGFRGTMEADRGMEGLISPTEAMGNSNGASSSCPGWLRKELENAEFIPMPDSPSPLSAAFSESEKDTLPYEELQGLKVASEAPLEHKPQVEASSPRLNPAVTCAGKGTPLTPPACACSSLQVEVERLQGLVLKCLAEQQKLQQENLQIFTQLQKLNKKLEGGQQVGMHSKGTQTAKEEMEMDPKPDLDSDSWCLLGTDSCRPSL
# Casein kinase II subunit alpha (Homo sapiens), sequence (P68400 whole entry, looked up): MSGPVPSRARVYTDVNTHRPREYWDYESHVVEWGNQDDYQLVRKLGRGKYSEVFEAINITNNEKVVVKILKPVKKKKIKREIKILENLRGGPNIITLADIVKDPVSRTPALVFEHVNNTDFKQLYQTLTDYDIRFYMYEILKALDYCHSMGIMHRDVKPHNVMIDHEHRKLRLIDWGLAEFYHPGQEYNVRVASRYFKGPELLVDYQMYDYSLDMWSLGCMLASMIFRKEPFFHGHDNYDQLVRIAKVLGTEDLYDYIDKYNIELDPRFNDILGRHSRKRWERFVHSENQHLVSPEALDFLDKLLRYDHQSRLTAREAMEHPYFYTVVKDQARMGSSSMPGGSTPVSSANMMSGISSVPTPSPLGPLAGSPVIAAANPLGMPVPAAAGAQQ
# Serine/threonine-protein kinase Nek6 (Homo sapiens), sequence (Q9HC98 whole entry): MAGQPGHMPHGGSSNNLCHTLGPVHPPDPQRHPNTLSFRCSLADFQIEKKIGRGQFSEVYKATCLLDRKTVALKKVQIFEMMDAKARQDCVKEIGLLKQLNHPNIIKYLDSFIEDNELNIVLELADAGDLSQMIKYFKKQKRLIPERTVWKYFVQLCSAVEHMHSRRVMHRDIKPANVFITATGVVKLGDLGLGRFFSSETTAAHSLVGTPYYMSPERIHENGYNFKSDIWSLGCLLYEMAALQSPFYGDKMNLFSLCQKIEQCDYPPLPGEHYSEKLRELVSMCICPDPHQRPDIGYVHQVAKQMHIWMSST
# Serine/threonine-protein kinase Nek7 (Homo sapiens), sequence (Q8TDX7 whole entry, looked up): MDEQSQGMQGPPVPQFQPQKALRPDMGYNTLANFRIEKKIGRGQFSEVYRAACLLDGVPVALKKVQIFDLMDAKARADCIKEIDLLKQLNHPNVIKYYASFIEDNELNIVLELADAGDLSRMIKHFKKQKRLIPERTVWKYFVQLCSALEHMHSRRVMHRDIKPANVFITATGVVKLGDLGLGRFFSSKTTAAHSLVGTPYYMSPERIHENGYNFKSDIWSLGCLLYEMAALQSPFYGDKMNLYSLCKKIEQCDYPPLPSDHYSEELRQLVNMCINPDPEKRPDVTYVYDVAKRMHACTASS
# Sphingosine kinase 1 (Homo sapiens), sequence (Q9NYA1 whole entry): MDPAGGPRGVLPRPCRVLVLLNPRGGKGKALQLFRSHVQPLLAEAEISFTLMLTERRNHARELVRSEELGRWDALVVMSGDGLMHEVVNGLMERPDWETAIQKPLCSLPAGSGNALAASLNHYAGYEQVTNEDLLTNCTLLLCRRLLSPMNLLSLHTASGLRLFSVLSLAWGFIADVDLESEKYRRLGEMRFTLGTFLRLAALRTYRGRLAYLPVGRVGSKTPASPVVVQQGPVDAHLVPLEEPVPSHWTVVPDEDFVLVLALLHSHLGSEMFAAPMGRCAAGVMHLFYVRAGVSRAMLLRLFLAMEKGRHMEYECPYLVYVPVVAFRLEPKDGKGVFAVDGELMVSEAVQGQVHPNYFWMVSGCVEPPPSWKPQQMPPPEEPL
smiles,measurement,setting,value
OCCCNc1nccc(-c2c(-c3ccc(F)cc3)nn3cc(C(F)(F)F)ccc23)n1,inhibition,[1],-0.86%
same,inhibition,[2],1.62%
same,inhibition,[3],-1.3%
same,inhibition,[4],1.23%
same,inhibition,[5],6.41%
same,inhibition,[6],-2.66%
same,inhibition,[7],1.51%
same,inhibition,[8],1.75%
same,inhibition,[9],-0.39%
same,inhibition,[10],0.9%
same,inhibition,[11],0.15%
same,inhibition,[12],-0.37%
same,inhibition,[13],0.3%
same,inhibition,[14],2.83%
same,inhibition,[15],2.24%
same,inhibition,[16],4.06%
same,inhibition,[17],-0.92%
same,inhibition,[18],2.99%
same,inhibition,[19],-4.27%
same,inhibition,[20],7.44%
